# Laboratory results from publication PMC5540273 (PLoS ONE, 2017).
# Tests used:
# Conditions in all cases: concentration: 1 μM,replicates: in singlicate; n = 1
# TNNI3K = system: TNNI3K
# TRKA = system: T1, TRKA
# T1 construct: gene NTRK1
# TRKB = system: TRKB
# TRKC = system: T2, TRKC
# T2 construct: gene NTRK3
# TRPM6 = system: TRPM6
# TSSK1B = system: TSSK1B
# TSSK3 = system: TSSK3
# TTK = system: TTK
# TXK = system: TXK
# [1] = system: TYK2(JH1domain-catalytic)
# [2] = system: TYK2(JH2domain-pseudokinase)
# TYRO3 = system: TYRO3
# ULK1 = system: ULK1
# ULK2 = system: ULK2
# ULK3 = system: ULK3
# VEGFR2 = system: T3, VEGFR2
# T3 construct: gene KDR
# VPS34 = system: T4, VPS34
# T4 construct: gene PIK3C3
# VRK2 = system: VRK2
# WEE1 = system: WEE1
# WEE2 = system: WEE2
# 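Also: KINOMEscan kinase panel screen.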
SMILES,%Inh (TNNI3K) [%],%Inh (TRKA) [%],%Inh (TRKB) [%],%Inh (TRKC) [%],%Inh (TRPM6) [%],%Inh (TSSK1B) [%],%Inh (TSSK3) [%],%Inh (TTK) [%],%Inh (TXK) [%],%Inh [1] [%],%Inh [2] [%],%Inh (TYRO3) [%],%Inh (ULK1) [%],%Inh (ULK2) [%],%Inh (ULK3) [%],%Inh (VEGFR2) [%],%Inh (VPS34) [%],%Inh (VRK2) [%],%Inh (WEE1) [%],%Inh (WEE2) [%]
O=c1[nH]cc(-c2ccc(O)cc2)c2sc(-c3ccncc3)cc12 [GSK1033723],18,46,0,14,2,0,9,11,5,0,16,8,8,2,6,0,0,0,3,0
NC(=O)Nc1sc(-c2ccc(F)cc2)cc1C(N)=O [GW789449],24,98.6,89,67,1,0,0,32,21,98.6,100,16,32,40,55,19,22,0,30,11
Cc1cccc2c(-c3ccncc3)c(-c3ccc(F)cc3)nn12.Cl [GW461487],8,37,0,0,0,4,15,0,0,7,0,0,0,0,1,0,18,0,8,11
COc1cccc(OC)c1C(=O)Nc1cccc(-c2nn3ccccc3c2-c2ccnc(Nc3cccc(F)c3)n2)c1 [GSK361065],8,0,0,0,4,20,0,5,6,0,0,79,0,13,0,18,0,0,9,12
COc1cccc(C2=C(Nc3cccc(Cl)c3)C(=O)NC2=O)c1 [SB-341556],14,0,36,19,0,16,6,13,1,14,46,21,42,7,12,0,0,0,5,0
CC(=O)Nc1ccc(-c2cc3ncnc(SCC(=O)O)c3s2)cc1,0,31,0,0,23,21,0,0,17,37,0,0,10,13,15,27,0,0,0,4
CC(C(=O)NC1CCN(c2ccnc(Nc3ccc(F)cc3)n2)C1)c1ccc(Cl)cc1 (centres unmarked) [GSK1379713],0,33,11,0,0,0,5,11,0,9,0,0,7,0,2,3,4,0,6,13
COC(=O)c1cccc(NC(=O)NC2CCN(c3ccnc(NCc4ccc(F)cc4)n3)CC2)c1 [GSK1379860],0,0,12,24,0,0,11,0,7,13,5,17,20,0,15,8,17,7,8,8
Cn1ccc2ncnc(Oc3ccc(NC(=O)Nc4cccc(C(F)(F)F)c4)c(F)c3)c21,82,100,88,96.4,0,0,0,18,0,0,0,3,0,0,0,99.1,0,0,43,0
Cl.Cl.NC[C@H](CC1CCCCC1)NC(=O)c1ccc(-c2ccnc3[nH]ccc23)s1 [GSK1581428],0,77,26,54,7,84,25,41,0,29,0,0,31,0,13,0,9,26,8,30
COc1ccc(Nc2nccc(N3CCC(NC(=O)c4cccc(C#N)c4)C3)n2)cc1 (centres unmarked) [GSK1379730],0,40,14,43,0,0,12,0,41,44,18,0,0,0,10,0,46,0,0,6
Nc1nccc(-c2ccc3c(N)n[nH]c3c2)n1 [GSK1034945],13,0,0,0,26,0,27,0,0,34,52,0,41,13,4,0,0,0,35,0
Cc1n[nH]c2cc(Nc3ccnc(Nc4cccc(CN5CCOCC5)c4)n3)ccc12 [GW682569],17,100,60,45,43,0,12,37,60,95.9,99.2,0,1,0,55,45,18,27,10,0
Cc1ccc2c(-c3ccnc(Nc4ccc(C(F)(F)F)cc4)n3)cnn2n1 [GW819776],3,0,0,0,43,0,0,38,0,5,69,0,0,0,21,0,48,31,6,0
CS(=O)(=O)Nc1ccc(-c2ccnc3[nH]ccc23)cc1 [GSK993273],7,91,48,39,27,17,26,60,0,99.6,24,0,64,10,95.4,48,31,0,5,0
Cn1ccc2ncnc(Oc3ccc(NC(=O)Nc4cccc(C(F)(F)F)c4)c(Cl)c3)c21,87,53,84,84,0,0,0,25,0,0,0,0,0,0,1,98.2,0,0,3,9
N#Cc1cccc(C(=O)NC2CCN(c3ccnc(Nc4ccc(F)cc4)n3)C2)c1 (centres unmarked) [GSK1379708],4,0,8,28,0,0,18,0,0,14,12,0,7,0,0,0,0,0,12,6
Cc1nnc(-c2ccc3occ(-c4ccc(S(C)=O)cc4)c3n2)o1 (centres unmarked),0,0,0,0,0,0,0,8,0,0,0,0,0,0,0,0,17,0,0,21
O=C1NCCc2[nH]c(-c3ccncc3)cc21,0,10,19,14,0,0,0,1,2,80,41,0,25,32,18,25,25,19,13,0
